Test [1] relates to Plasmodium falciparum Sir2 (PF13_0152, Sir2A). The experiment in a line: pfSir2 binders on small-molecule microarrays, primary screen, biochemical, small-molecule microarray, 635 nm fluorescence (AID 1098).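 Also: score merges spot fluorescence intensity with its signal-to-noise ratio.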 The settings on record: small-molecule microarray binding, fluorescence 635 nm; higher = more signal.
Test [2] in a line: small-molecule microarray binders of probe aDKK1, primary screen, biochemical, biotinylated probe, 635/667 nm fluorescence (AID 1099).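 Also: score merges 667nm spot fluorescence with signal to noise across triplicate slides.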 The settings on record: higher = more signal.
Test [3] is described as follows: small-molecule microarray binders of probe aCHRDL2, primary screen, biochemical, biotinylated probe, 635/667 nm fluorescence (AID 1100). The settings on record: higher = more signal.
A short description of test [4]: splicing luciferase reporter signal modulators, primary screen, spliceosome inhibition project, cell-based, HEK293, splice +/- reporter (AID 1101).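 Also: HEK293 cells carrying a splicing-competent luciferase reporter gene; test concentration not given here.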 The settings on record: luminescence, 24 h, higher = more signal, called active from +8 up or from −8 down.
Test [5] deals with Fibroblast growth factor 10 (Homo sapiens) (UniProt O15520). The experiment in a line: FGF10 binders on small-molecule microarrays, primary screen, biochemical, small-molecule microarray, 635 nm fluorescence (AID 1102). The settings on record: FGF10 binding, fluorescence 635 nm, higher = more signal.
Test [6] concerns glycogen synthase kinase-3 (GSK3A per assay name; protocol says GSK3B). The experiment in a line: GSK3 binders on small-molecule microarrays, primary screen, biochemical, small-molecule microarray, 635 nm fluorescence, GSK3A (AID 1103). Also: the record names both GSK3A and GSK3B. The settings on record: small-molecule microarray binding, fluorescence 635 nm; higher = more signal.
The target in test [7] is Epidermal growth factor receptor (Homo sapiens) (UniProt P00533). The experiment in a line: EGFR binders on small-molecule microarrays, primary screen, biochemical, small-molecule microarray, 635 nm fluorescence (AID 1104).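 Also: score merges 667 nm emission intensity with spot signal to noise over triplicate slides.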 The settings on record: EGFR binding, higher = more signal.
For test [8], the target named is Follistatin-related protein 3 (Homo sapiens) (UniProt O95633). The experiment in a line: FSTL3 binders on small-molecule microarrays, primary screen, biochemical, small-molecule microarray, 635 nm fluorescence (AID 1105).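 Also: score merges emission near 667 nm and signal to noise per printed spot across three slides.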 The settings on record: FSTL3 binding, higher = more signal.
Test [9] addresses Dickkopf-related protein 1 (Homo sapiens) (UniProt O94907). The experiment in a line: DKK1 binders on small-molecule microarrays, primary screen, biochemical, small-molecule microarray, 635 nm fluorescence scan (AID 1106).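 Also: score merges emission near 667 nm with signal to noise over three replicate slides.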 The settings on record: DKK1 binding, higher = more signal.
The test system of test [10] is Inhibin beta A chain (activin A). The experiment in a line: INHBA (activin A) binders on microarrays, primary screen, biochemical, small-molecule microarray, 635 nm fluorescence scan (AID 1107).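 Also: mouse activin A protein probed at 4.33 µg/mL on printed slides; score merges bound-protein fluorescence near 667 nm with spot signal-to-noise.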 The settings on record: small-molecule microarray binding, higher = more signal.
Test [11] relates to Human papillomavirus type 1a protein E7 (residues 44-93). The experiment in a line: HPV1a E7 fragment binders on microarrays, primary screen, biochemical, small-molecule microarray, residues 44-93, 635 nm fluorescence (AID 1108).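 Also: E7 fragment applied at 1 µg/mL in TBST for 1 h at 4 C; score combines spot fluorescence with its signal to noise ratio.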 The settings on record: small-molecule microarray binding, fluorescence 635 nm; higher = more signal.
Test [12] is described as follows: modulators of HCV replicon luciferase signal, primary screen, HCV replication inhibitor project, Huh7 cells, luciferase reporter (AID 1109).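 Also: huh7 hepatoma cells harbouring a luciferase neomycin HCV replicon reporter; luciferase luminescence as measure of HCV replicon replication; test concentration not given here.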 The settings on record: 48 h, higher = more signal. (In general: In antiviral work, replicon cells carry a viral genome segment that copies itself.)
The target of test [13] is Left-right determination factor 2 (Homo sapiens) (UniProt O00292). The experiment in a line: LEFTY2 binders on small-molecule microarrays, primary screen, biochemical, small-molecule microarray, 635 nm fluorescence scan (AID 1110). The settings on record: LEFTY2 binding, higher = more signal.
Test [14] concerns the target Calmodulin-1 (Homo sapiens) (UniProt P0DP23). The experiment in a line: CALM1 binders on microarrays, EGTA buffer, profiling panel, biochemical, small-molecule microarray, Cy5-labelled CALM1 (AID 1111).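 Also: labelled calmodulin applied in Tris saline Tween buffer holding calcium plus EGTA and DTT.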 The settings on record: Cy5-CALM1 binding fluorescence, higher = more signal.
Test [15] has the same target. The experiment in a line: calcium-bound CALM1 binders on microarrays, profiling panel, artefact control for SMM control-protein annotation, biochemical, small-molecule microarray, Cy5-labelled CALM1, plus calcium (AID 1112).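 Also: score merges spot fluorescence with signal to noise from triplicate slides.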 The settings on record: Cy5-CALM1 binding fluorescence, higher = more signal.
A short description of test [16]: small-molecule microarray binders of probe aWnt5a, primary screen, biochemical, biotinylated probe, 635/667 nm fluorescence (AID 1113).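 Also: score merges 667 nm fluorescence intensity with signal-to-noise per printed feature.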 The settings on record: higher = more signal.
Test [17] can be described thus: small-molecule microarray binders of probe aShh, primary screen, biochemical, biotinylated probe, 635/667 nm fluorescence (AID 1114).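 Also: probe is biotin-labelled aShh protein from a stem cell growth factor screen; measures binding of labelled protein to compounds printed on the slide; score merges feature fluorescence at 667 nm with signal-to-noise.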 The settings on record: higher = more signal.
Test [18] can be described thus: small-molecule microarray binders of probe aNog, primary screen, biochemical, biotinylated probe, 635/667 nm fluorescence (AID 1115).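 Also: probe is biotinylated aNog protein used at 0.15 µg/mL for 1 h at 4 C; z-score combines 667 nm fluorescence of each spot with its signal to noise.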 The settings on record: higher = more signal.
In test [19] the target is Torsin-1A-interacting protein 1 (Homo sapiens) (UniProt Q5JTV8). The experiment in a line: LAP1 binders from COS7 cell lysate, primary screen, small-molecule microarray, 635/667 nm fluorescence (AID 1116). The settings on record: COS7-hLAP1 lysate binding, 635 nm fluorescence, higher = more signal.
The target in test [20] is Alpha-bungarotoxin (Bungarus multicinctus) (UniProt P60615). The experiment in a line: alpha-bungarotoxin binders on microarray, profiling panel, artefact control for SMM control protein annotation, biochemical, small-molecule microarray, Alexa647 label, 635/667 nm fluorescence (AID 1117). The settings on record: alpha-BTX-A647 binding fluorescence, higher = more signal.

The structures appear in SMILES notation. Activity calls are given as the source filed them.

Sequence of Left-right determination factor 2 (Homo sapiens) (O00292 whole entry, looked up): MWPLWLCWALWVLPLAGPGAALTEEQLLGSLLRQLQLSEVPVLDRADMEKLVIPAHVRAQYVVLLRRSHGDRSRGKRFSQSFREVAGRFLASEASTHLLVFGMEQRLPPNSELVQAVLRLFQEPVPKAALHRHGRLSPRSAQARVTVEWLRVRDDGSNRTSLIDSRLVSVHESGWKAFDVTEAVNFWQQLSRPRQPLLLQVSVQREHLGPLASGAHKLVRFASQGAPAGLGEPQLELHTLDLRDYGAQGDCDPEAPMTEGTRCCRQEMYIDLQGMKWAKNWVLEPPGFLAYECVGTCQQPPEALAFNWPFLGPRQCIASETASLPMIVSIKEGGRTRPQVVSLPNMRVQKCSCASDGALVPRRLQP
Sequence of Fibroblast growth factor 10 (Homo sapiens) (O15520 whole entry, looked up): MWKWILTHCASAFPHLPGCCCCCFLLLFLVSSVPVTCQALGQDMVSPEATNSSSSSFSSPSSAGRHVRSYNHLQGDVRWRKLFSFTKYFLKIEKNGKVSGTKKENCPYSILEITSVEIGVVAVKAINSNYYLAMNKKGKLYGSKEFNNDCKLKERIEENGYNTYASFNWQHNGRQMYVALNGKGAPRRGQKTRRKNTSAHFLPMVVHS
Sequence of Dickkopf-related protein 1 (Homo sapiens) (O94907 whole entry, looked up): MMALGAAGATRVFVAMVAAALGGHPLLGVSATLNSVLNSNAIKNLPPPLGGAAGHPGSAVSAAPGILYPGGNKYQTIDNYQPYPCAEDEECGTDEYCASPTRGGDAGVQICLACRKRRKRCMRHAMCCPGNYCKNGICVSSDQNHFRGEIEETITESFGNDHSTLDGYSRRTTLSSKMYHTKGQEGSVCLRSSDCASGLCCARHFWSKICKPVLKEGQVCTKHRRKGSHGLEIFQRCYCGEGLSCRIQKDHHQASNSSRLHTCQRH
Sequence of Torsin-1A-interacting protein 1 (Homo sapiens) (Q5JTV8 whole entry, looked up): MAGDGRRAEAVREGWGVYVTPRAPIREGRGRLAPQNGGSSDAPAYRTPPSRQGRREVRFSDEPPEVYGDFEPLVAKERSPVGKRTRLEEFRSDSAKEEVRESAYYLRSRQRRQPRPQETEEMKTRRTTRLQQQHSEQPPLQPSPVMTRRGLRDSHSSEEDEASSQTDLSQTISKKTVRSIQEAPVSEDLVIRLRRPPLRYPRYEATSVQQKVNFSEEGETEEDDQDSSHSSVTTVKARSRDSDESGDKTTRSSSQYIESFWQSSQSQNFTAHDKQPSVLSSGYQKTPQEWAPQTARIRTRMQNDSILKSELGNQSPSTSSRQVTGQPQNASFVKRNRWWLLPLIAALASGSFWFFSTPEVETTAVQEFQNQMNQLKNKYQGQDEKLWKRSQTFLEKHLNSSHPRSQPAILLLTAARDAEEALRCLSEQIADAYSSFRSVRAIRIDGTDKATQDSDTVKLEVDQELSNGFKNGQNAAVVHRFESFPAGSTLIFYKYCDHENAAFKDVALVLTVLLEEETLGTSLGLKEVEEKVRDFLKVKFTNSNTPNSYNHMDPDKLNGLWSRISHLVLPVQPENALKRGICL
Sequence of Epidermal growth factor receptor (Homo sapiens) (P00533 whole entry, looked up): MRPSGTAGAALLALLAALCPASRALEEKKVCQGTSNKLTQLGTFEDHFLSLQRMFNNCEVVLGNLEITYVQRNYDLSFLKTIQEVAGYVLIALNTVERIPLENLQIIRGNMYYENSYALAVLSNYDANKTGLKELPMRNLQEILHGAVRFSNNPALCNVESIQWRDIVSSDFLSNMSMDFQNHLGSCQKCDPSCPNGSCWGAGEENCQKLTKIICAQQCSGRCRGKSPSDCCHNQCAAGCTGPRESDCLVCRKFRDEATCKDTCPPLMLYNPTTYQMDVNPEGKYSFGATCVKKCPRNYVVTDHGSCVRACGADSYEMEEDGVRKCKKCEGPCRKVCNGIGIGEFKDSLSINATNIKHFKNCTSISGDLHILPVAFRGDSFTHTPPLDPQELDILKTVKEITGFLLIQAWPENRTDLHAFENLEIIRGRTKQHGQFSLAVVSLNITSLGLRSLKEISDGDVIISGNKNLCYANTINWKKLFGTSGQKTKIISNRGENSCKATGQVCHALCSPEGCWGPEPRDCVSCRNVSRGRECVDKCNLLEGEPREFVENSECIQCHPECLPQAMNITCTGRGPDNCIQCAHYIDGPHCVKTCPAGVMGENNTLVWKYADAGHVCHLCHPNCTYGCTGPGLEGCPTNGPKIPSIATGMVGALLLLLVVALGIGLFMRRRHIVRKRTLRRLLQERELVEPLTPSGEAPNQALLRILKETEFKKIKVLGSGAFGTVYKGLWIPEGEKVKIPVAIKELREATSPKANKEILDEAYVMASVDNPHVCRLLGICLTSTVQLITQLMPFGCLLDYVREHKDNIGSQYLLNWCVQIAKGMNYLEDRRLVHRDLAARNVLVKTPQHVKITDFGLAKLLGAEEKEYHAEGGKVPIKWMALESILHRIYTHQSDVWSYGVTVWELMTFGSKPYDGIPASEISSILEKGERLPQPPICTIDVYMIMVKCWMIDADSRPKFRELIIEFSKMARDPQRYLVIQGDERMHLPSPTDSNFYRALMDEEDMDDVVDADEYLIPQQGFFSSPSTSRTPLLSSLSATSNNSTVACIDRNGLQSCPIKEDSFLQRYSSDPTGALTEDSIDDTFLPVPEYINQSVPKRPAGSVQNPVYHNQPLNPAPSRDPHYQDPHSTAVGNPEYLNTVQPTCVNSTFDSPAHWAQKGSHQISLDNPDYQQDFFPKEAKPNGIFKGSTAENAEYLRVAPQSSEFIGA
Sequence of Follistatin-related protein 3 (Homo sapiens) (O95633 whole entry, looked up): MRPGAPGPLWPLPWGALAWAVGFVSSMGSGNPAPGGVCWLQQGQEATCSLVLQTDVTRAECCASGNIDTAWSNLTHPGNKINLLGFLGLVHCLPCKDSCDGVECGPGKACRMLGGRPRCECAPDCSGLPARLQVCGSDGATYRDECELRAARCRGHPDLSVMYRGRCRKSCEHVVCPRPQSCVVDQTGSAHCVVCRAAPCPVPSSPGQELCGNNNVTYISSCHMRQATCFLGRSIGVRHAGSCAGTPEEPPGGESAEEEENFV
Sequence of Alpha-bungarotoxin (Bungarus multicinctus) (P60615 whole entry, looked up): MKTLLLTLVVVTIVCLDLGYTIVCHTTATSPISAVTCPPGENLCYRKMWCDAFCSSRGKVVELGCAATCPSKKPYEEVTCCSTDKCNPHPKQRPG

As for `O=C1O[C@@H](c2ccccc2)[C@@H](c2ccccc2)N2[C@@H](c3ccc(OCCO)cc3)[C@]3(C(=O)Nc4ccc(C#CC5=CCCCC5)cc43)[C@@H](C(=O)N3CCCCCCC3)[C@H]12`, the composite z-score was found to be 1.66 in [1]; 2.71 in test [2]; 1.43 in test [3]; 1.32 in test [5]; 1.33 in test [6]; 1.71 in test [7]. The composite z-score in [8] is 1.58; in [9], 2.08; in [10], 1.91; in [11], 1.45; in test [13], 1.59; in [14], 2.33. The composite z-score came to 1.14 in test [15]; 1.21 in test [16]; 2.92 in test [17]; 3.02 in test [18]; 4.33 in [19]; 2.54 in test [20]. Also, the z-score was -0.447 (inactive) in test [4] and -1.58 in test [12].

With `O=C1O[C@H](c2ccccc2)[C@H](c2ccccc2)N2[C@H]1[C@@H](C(=O)NC[C@H](O)c1ccccc1)[C@]1(C(=O)Nc3ccccc31)[C@H]2c1ccc(O)cc1`, the composite z-score is 0.758 in test [1]; -0.0713 in test [2]; 0.489 in test [3]; 1.3 in test [5]; 0.476 in [6]; 0.555 in [7]. Further, the composite z-score is 0.749 in [8]; 0.964 in [9]; -1.04 in [10]; 0.69 in [11]; 0.733 in [13]; 1.06 in test [14]. The composite z-score in test [15] was 0.659; in test [16], -0.124; in test [17], -0.138; in test [18] it was 0.293; in [19], 0.825; in [20], 0.771. Besides, the z-score was -0.4 (inactive) in [4] and -0.705 in test [12].

For `CC(CO)N1C(=O)[C@@H]2C3C(=O)OCCC/C=C\[C@H]3OC23C=CCN(CCN2CCOCC2)C(=O)[C@@H]13` (stereo not given in full), the composite z-score in [1] was 0.238; in test [2], -0.412; in test [3], -0.48; in test [5], 0.516; in test [6], 0.494; in test [7], -0.493. For the same compound, the composite z-score in test [8] is 0.124; in test [9] it was 0.281; in [10], 0.693; in test [11], -0.201; in test [13] it was -0.0109; in test [14] it was -0.514. In addition, the composite z-score in test [15] was -1.01; in test [16] it was -0.152; in [17], 0.0048; in test [18] it was -0.272; in test [19] it was -0.116; in test [20], 0.0654. Further, the z-score in test [4] was -0.669 (inactive); in test [12] it was -0.77.

Consider `C=C(CCCC)/C(=C/C[C@@H](OC(C)=O)c1ccccc1OCCO)c1cc(C(=O)OC)ccc1OC`, for which the composite z-score in [1] was 0.175; in test [2], -0.211; in test [3] it was -0.271; in test [5], -0.104; in test [6] it was 0.098; in test [7], -0.657. Moreover, the composite z-score was -0.458 in [8]; -0.149 in test [9]; 0.864 in test [10]; 0.129 in [11]; -0.346 in test [13]; -0.421 in test [14]. Further, the composite z-score was -0.798 in [15]; -0.124 in test [16]; -0.0769 in test [17]; 0.0459 in test [18]; -0.107 in test [19]; 1.15 in test [20]. In addition, the z-score in test [4] was -0.5 (inactive); in test [12], -2.13.

On to `CO[C@H]1O[C@H](CO)[C@@H](OC(=O)Nc2ccc(Oc3ccccc3)cc2)[C@H](OC(=O)Nc2ccc3c(c2)OCO3)[C@@H]1OC(=O)Nc1ccc2c(c1)OCO2`, for which the composite z-score in test [1] came to 1.38; in [2], 0.337; in test [3] it was 0.478; in test [5] it was 1.17; in [6] it was 1.33; in [7], 0.54. Further, the composite z-score is 1.39 in test [8]; 0.46 in test [9]; 0.707 in test [10]; 0.794 in test [11]; 0.627 in [13]; 1.15 in test [14]. The composite z-score is -0.23 in test [15]; 0.0374 in [16]; 0.246 in test [17]; 0.565 in test [18]; 1.37 in test [19]; 1.26 in test [20]. Also, the z-score in [4] was -0.762 (inactive); in test [12] it was 0.166.

As to `C=CC[C@]1(C(=O)NCc2ccccc2)N=C(c2ccc(OCCCO)cc2)O[C@H]1c1ccccc1CN=[N+]=[N-]`, the composite z-score in test [1] is 1.51; in test [2] it was 0.709; in test [3] it was 0.899; in test [5], 1.19; in [6], 1.24; in [7] it was 0.171. In addition, the composite z-score in [8] amounted to 1.39; in test [9] it was 0.607; in test [10] it was 0.835; in test [11], 1.42; in test [13] it was 0.13; in test [14], 0.764. Besides, the composite z-score in test [15] was 0.358; in test [16], -0.001; in [17] it was -0.0146; in [18], -0.516; in test [19], 0.854; in [20], 0.361. Moreover, the z-score in [4] was -0.169 (inactive); in test [12] it was -2.42.
